The source of these data is PubChem BioAssay (EPA / NIEHS).

Values joined by “and” are separate entries in the source; they are usually repeats but may differ in a detail not shown here. Equal entries are not always repeated. Results filed as inconclusive are left out. A structure can be active in one record and inactive in another. Active and inactive are the calls of the source. The calls were made as follows, unless noted: active = hit-call score of the fitted dose curve at least 0.9, where 1 is the maximum; inactive = score below 0.9.

Test [1] is described as follows: ATG_TAL_CIS: Attagene CIS-FACTORIAL HepG2 Assay for human TAL Basal Promoter (AID 2282966).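 Also: background control endpoint measuring basal TAL promoter reporter mRNA not a specific factor.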 Conditions: HepG2 Attagene cis-factorial TAL promoter reporter; actives raise or lower the signal. The procedure, abridged: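 HepG2 cells were transiently transfected with promoter-driven multiplexed reporter units and dosed for 24 h. Reporter mRNA was measured by RT-PCR with capillary electrophoresis fluorescence; bidirectional fits used DMSO as baseline, serving as a background control.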

Test [2] is described as follows: ATG_TGFb_CIS: Attagene CIS-FACTORIAL HepG2 Assay for human Transforming Growth Factor (TGF) (AID 2282967). As to conditions: HepG2 Attagene CIS TGFb reporter, mRNA transcription; actives raise or lower the signal. The essentials: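 HepG2 cells transiently transfected with cis-promoter-driven multiplexed reporter units; 24 h compound exposure. Reporter mRNA measured by RT-PCR, 6-FAM labeling, HpaI digestion and capillary electrophoresis; bidirectional fit versus DMSO baseline.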

Test [3] in a line: ATG_VDRE_CIS: Attagene CIS-FACTORIAL HepG2 Assay for human Vitamin D Receptor Element (VDRE) (AID 2282968). Conditions: HepG2 VDRE cis-reporter transcription, actives raise or lower the signal. The procedure, abridged:
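HepG2 cells transiently transfected with cis-element reporter units, dosed 24 h; reporter mRNA measured by RT-PCR, 6-FAM labeling, HpaI digestion and capillary electrophoresis. Activity fitted bidirectionally against DMSO baseline.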

Test [4] addresses Nuclear receptor subfamily 1 group I member 3 (Homo sapiens) (UniProt Q14994). In words: ATG_CAR_TRANS: Attagene TRANS-FACTORIAL HepG2 Assay for human Constitutive Androstane Receptor (CAR) (AID 2282969; active = hit-call score of the fitted dose curve at least 0.9, where 1 is the maximum;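 also: activators raise reporter mRNA above DMSO so AC50 marks induction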). Conditions: HepG2 Attagene TRANS-FACTORIAL CAR reporter. The essentials: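 HepG2 cells transiently transfected with multiplexed GAL4-UAS reporter units expressing chimeric NR-Gal4 proteins; compound exposure 24 h. Reporter mRNA measured by RT-PCR, 6-FAM labelling, HpaI digestion and capillary electrophoresis; gain-of-signal fitted against DMSO baseline.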

For test [5], the target named is Estrogen receptor (Homo sapiens) (UniProt P03372). In words: ATG_ERa_TRANS: Attagene TRANS-FACTORIAL HepG2 Assay for human Estrogen Receptor alpha (ERa) (AID 2282970; active = hit-call score of the fitted dose curve at least 0.9, where 1 is the maximum). As to conditions: HepG2 Attagene TRANS ERa GAL4 reporter, mRNA. The procedure, abridged: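 HepG2 cells transiently transfected with multiplexed GAL4-UAS reporter units; ERa activity read via exogenous chimeric NR-Gal4 protein. After 24 hour compound exposure, reporter mRNA measured by RT-PCR with 6-FAM labelling and capillary electrophoresis; gain-of-signal fitted relative to DMSO.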

For test [6], the target named is X-box-binding protein 1 (Homo sapiens) (UniProt P17861). Nature of the test: ATG_Xbp1_CIS: Attagene CIS-FACTORIAL HepG2 Assay for human X-box Binding Protein 1 (XBP1) (AID 2282972). Conditions: HepG2 XBP1 cis-element reporter, Attagene multiplex; actives raise or lower the signal. The procedure, abridged:
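HepG2 cells transiently transfected with cis-regulated multiple reporter transcription units; endogenous transcription factor activity measured 24 hours after chemical dosing. Reporter mRNA quantified by RT-PCR, 6-FAM primer extension, HpaI digestion and capillary electrophoresis; bidirectional fitting versus DMSO.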

A short description of test [7]: ATG_M_19_TRANS: Attagene TRANS-FACTORIAL HepG2 Assay for M19 Transcription Factor (Internal Marker) (AID 2282974; active = hit-call score of the fitted dose curve at least 0.9, where 1 is the maximum). Conditions: HepG2 Attagene TRANS-FACTORIAL M19 internal marker reporter. The procedure, abridged: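 Transfected HepG2 (GAL4-UAS MRTUs), 24 h compound, TriZol RNA, DNase-treated RT, reporter PCR, FAM label, HpaI digest, CE fluorescence; gain vs DMSO.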

For test [8], the target named is Glucocorticoid receptor (Homo sapiens) (UniProt P04150). Nature of the test: ATG_GR_TRANS: Attagene TRANS-FACTORIAL HepG2 Assay for human Glucocorticoid Receptor (GR) (AID 2282978; active = hit-call score of the fitted dose curve at least 0.9, where 1 is the maximum;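 also: activators score as hits since higher reporter transcript over DMSO is fitted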). As to conditions: HepG2 Attagene TRANS GR reporter, mRNA transcription. The essentials: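 After 24 h incubation with test chemical, transfected HepG2 cells were lysed for RNA; reporter cDNA was amplified, FAM-labelled, HpaI-digested and sized on a capillary analyser. Signal gain relative to DMSO was scored.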

The target of test [9] is Bile acid receptor (Homo sapiens) (UniProt Q96RI1). Nature of the test: ATG_FXR_TRANS: Attagene TRANS-FACTORIAL HepG2 Assay for Farnesoid X Receptor (FXR) (AID 2282979; active = hit-call score of the fitted dose curve at least 0.9, where 1 is the maximum;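 also: hits raise reporter mRNA above DMSO so AC50 marks FXR activation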). As to conditions: HepG2 Attagene TRANS FXR-GAL4 reporter transcription. The essentials: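 HepG2 cells transiently transfected with reporter constructs in which a chimeric FXR-GAL4 protein drives a GAL4-UAS reporter; 24 h compound exposure. Reporter mRNA measured by RT-PCR, FAM labelling, HpaI digestion and capillary electrophoresis; gain-of-signal versus DMSO.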

Test [10] can be described thus: ATG_M_06_TRANS: Attagene TRANS-FACTORIAL HepG2 Assay for M06 Transcription Factor (Internal Marker) (AID 2282983; active = hit-call score of the fitted dose curve at least 0.9, where 1 is the maximum;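 also: reporter transcript level by RT-PCR then capillary electrophoresis fluorescence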). As to conditions: HepG2 Attagene TRANS M06 internal marker reporter. The essentials:
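HepG2 cells transiently transfected with multiplexed GAL4-UAS reporter transcription units; after 24 h compound exposure, reporter mRNA measured by RT-PCR, FAM-labelled primer extension, HpaI digestion and capillary electrophoresis. Gain-of-signal fitted versus DMSO baseline; background control readout.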

The nature of test [11]: ATG_M_32_TRANS: Attagene TRANS-FACTORIAL HepG2 Assay for M32 Transcription Factor (Internal Marker) (AID 2282984; active = hit-call score of the fitted dose curve at least 0.9, where 1 is the maximum). As to conditions: HepG2 Attagene TRANS M32 internal marker reporter. The essentials:
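HepG2 cells transiently transfected with multiple GAL4-UAS reporter transcription units, dosed for 24 hours; reporter mRNA quantified by RT-PCR, 6-FAM primer extension, HpaI digestion and capillary electrophoresis. Gain-of-signal fitted versus DMSO baseline; internal background-control marker.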

The target of test [12] is Transcriptional activator Myb (Homo sapiens) (UniProt P10242). In words: ATG_Myb_CIS: Attagene CIS-FACTORIAL HepG2 Assay for human Myeloblastosis (Myb) Proto-Oncogene Transcription Factor (AID 2282986). As to conditions: HepG2 Attagene CIS-FACTORIAL Myb reporter transcription; actives raise or lower the signal. The essentials:
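After 24 h of compound dosing, total RNA from transfected HepG2 cells is reverse-transcribed and the reporter sequences amplified, labeled and separated by capillary electrophoresis. Values come from bidirectional fitting against DMSO.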

The target in test [13] is Nuclear respiratory factor 1 (Homo sapiens) (UniProt Q16656). Nature of the test: ATG_NRF1_CIS: Attagene CIS-FACTORIAL HepG2 Assay for human Nuclear Respiratory Factor 1 (NRF1) Orphan Gene (AID 2282987). As to conditions: HepG2 NRF1 cis-element reporter, Attagene multiplex; actives raise or lower the signal. The essentials:
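Measured: fluorescent reporter-specific RT-PCR products from transfected HepG2 cells, separated by capillary electrophoresis. Exposure lasted 24 h. Analysis used bidirectional curve fitting with DMSO as negative control.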

Test [14] is described as follows: ATG_NFI_CIS: Attagene CIS-FACTORIAL HepG2 Assay for human Nuclear Factor I (NFI) (AID 2282989). As to conditions: HepG2 cis-regulatory reporter, NFI response element transcription; actives raise or lower the signal. The procedure, abridged: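 HepG2 cells transiently transfected with cis-element-driven multiplexed reporter transcription units, dosed for 24 h. Reporter mRNA quantified by RT-PCR, fluorescent labelling, HpaI digestion and capillary electrophoresis; bidirectional fit versus DMSO baseline.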

Test [15] has as its target Steroid hormone receptor ERR1 (Homo sapiens) (UniProt P11474). In words: ATG_ERRa_TRANS: Attagene TRANS-FACTORIAL HepG2 Assay for human Estrogen-Related Receptor alpha (ERRa) (AID 2282971; active = hit-call score of the fitted dose curve at least 0.9, where 1 is the maximum). As to conditions: HepG2 Attagene TRANS reporter, ERRa transactivation. The procedure, abridged: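 HepG2 cells transiently transfected with multiplexed GAL4-UAS reporter units reading chimeric ERRa-Gal4 activity; 24 h compound exposure. Reporter mRNA measured by RT-PCR, 6-FAM labelling, HpaI digest and capillary electrophoresis; gain of signal fitted versus DMSO baseline.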

A short description of test [16]: ATG_GAL4_TRANS: Attagene TRANS-FACTORIAL HepG2 Assay for GAL4 (Internal Marker) (AID 2282976; active = hit-call score of the fitted dose curve at least 0.9, where 1 is the maximum). Conditions: HepG2 Attagene TRANS GAL4 internal marker reporter. The essentials: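 HepG2 cells transiently transfected with multiplexed GAL4-UAS reporter constructs were dosed for 24 h. Reporter mRNA was measured by RT-PCR, 6-FAM primer extension, HpaI digestion and capillary electrophoresis, and gain of signal was fitted relative to DMSO.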

Test [17] deals with Oxysterols receptor LXR-alpha (Homo sapiens) (UniProt Q13133). In words: ATG_LXRa_TRANS: Attagene TRANS-FACTORIAL HepG2 Assay for human Liver X Receptor alpha (LXRa) (AID 2282980; active = hit-call score of the fitted dose curve at least 0.9, where 1 is the maximum). Conditions: HepG2 Attagene TRANS reporter, LXRa transactivation. The procedure, abridged:
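HepG2 cells were transiently transfected with multiplexed reporter units driven by chimeric LXRa–GAL4 fusion proteins, then dosed for 24 h. Reporter mRNA was quantified by RT-PCR, fluorescent labelling and capillary electrophoresis; gain of signal fitted against DMSO baseline.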

The target in test [18] is Hepatocyte nuclear factor 4-alpha (Homo sapiens) (UniProt P41235). Nature of the test: ATG_HNF4a_TRANS: Attagene TRANS-FACTORIAL HepG2 Assay for human Hepatocyte Nuclear Factor 4 alpha (HNF4a) (AID 2282982; active = hit-call score of the fitted dose curve at least 0.9, where 1 is the maximum). As to conditions: HepG2 HNF4a transactivation reporter, mRNA readout. The essentials:
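HepG2 cells transiently transfected with multiplexed GAL4-UAS reporter units responsive to chimeric NR-GAL4 proteins; compound exposure 24 h. Reporter mRNA quantified by RT-PCR, 6-FAM labelling, HpaI digestion and capillary electrophoresis; gain of signal versus DMSO baseline.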

For test [19], the target named is Nuclear receptor subfamily 4 group A member 2 (Homo sapiens) (UniProt P43354). In words: ATG_NURR1_TRANS: Attagene TRANS-FACTORIAL HepG2 Assay for human Nuclear Receptor Related Protein 1 (NURR1) (AID 2282985; active = hit-call score of the fitted dose curve at least 0.9, where 1 is the maximum). As to conditions: HepG2 Attagene TRANS reporter, mRNA readout. The procedure, abridged: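 HepG2 cells transiently transfected with GAL4-UAS reporter units and chimeric NR-Gal4 constructs; chemical exposure 24 h. Reporter mRNA quantified by RT-PCR, fluorescent labelling and capillary electrophoresis; gain of signal fitted relative to DMSO baseline.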
Sequence of Nuclear receptor subfamily 4 group A member 2 (Homo sapiens) (P43354 whole entry, looked up, the tested form may be a part): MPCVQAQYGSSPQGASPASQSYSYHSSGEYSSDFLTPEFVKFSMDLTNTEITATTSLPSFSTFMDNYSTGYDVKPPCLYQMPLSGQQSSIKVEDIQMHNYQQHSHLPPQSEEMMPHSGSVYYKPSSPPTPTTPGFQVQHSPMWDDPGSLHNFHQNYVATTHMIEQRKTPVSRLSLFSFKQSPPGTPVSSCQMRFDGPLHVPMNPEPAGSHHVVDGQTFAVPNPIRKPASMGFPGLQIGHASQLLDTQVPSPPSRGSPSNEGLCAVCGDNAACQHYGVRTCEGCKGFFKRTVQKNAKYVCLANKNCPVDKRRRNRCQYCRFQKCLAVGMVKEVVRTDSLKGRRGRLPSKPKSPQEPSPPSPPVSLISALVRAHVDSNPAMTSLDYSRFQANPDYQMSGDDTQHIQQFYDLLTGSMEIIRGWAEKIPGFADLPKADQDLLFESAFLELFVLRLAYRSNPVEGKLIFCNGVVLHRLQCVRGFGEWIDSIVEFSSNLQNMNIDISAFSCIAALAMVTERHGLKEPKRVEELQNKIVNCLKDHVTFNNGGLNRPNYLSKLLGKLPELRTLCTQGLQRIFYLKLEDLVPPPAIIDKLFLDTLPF

Sequence of Nuclear respiratory factor 1 (Homo sapiens) (Q16656 whole entry, looked up): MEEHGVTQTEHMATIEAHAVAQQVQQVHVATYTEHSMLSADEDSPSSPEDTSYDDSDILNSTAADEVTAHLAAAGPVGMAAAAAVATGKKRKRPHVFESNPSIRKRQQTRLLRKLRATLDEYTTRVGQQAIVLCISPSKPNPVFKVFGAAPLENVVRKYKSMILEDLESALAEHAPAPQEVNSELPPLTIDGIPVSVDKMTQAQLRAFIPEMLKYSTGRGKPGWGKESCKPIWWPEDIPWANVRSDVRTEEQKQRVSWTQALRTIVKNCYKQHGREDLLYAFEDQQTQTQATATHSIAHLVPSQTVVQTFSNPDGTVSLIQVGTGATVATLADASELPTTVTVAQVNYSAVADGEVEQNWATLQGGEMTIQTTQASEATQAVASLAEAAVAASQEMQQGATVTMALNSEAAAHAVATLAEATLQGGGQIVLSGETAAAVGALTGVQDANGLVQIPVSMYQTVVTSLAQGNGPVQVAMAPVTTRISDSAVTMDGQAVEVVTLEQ
Sequence of Glucocorticoid receptor (Homo sapiens) (P04150 whole entry, looked up): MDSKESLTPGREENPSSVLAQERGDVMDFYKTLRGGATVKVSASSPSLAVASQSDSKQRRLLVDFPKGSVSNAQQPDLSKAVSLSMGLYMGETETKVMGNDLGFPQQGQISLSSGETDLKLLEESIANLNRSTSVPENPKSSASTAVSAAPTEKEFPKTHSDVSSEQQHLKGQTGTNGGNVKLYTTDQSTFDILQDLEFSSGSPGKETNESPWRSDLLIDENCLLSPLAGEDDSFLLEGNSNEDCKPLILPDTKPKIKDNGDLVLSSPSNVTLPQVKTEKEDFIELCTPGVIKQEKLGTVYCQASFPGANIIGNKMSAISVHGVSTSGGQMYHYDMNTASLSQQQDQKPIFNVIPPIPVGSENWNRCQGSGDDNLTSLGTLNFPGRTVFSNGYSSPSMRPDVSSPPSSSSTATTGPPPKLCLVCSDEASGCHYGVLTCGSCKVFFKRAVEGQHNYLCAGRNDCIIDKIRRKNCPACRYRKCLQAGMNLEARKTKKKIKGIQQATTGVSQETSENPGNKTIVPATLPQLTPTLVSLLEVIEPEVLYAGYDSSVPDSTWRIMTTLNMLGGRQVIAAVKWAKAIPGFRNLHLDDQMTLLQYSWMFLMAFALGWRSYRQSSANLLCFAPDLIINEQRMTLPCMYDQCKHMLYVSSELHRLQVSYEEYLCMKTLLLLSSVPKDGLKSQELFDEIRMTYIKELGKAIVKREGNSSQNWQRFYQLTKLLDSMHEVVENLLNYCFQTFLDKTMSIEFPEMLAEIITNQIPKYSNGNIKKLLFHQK
Sequence of Steroid hormone receptor ERR1 (Homo sapiens) (P11474 whole entry, looked up, the tested form may be a part): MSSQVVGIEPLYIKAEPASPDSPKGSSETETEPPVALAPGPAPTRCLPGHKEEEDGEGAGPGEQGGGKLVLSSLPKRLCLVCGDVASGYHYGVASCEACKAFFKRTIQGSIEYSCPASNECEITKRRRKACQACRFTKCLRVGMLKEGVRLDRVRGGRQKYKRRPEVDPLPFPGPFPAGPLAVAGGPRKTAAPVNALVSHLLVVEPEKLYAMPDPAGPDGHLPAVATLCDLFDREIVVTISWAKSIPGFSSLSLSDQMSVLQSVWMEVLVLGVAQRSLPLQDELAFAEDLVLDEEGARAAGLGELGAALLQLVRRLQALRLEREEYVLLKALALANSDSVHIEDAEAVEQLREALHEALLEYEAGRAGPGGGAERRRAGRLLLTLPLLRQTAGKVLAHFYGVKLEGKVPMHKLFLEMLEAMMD
Sequence of Hepatocyte nuclear factor 4-alpha (Homo sapiens) (P41235 whole entry, looked up, the tested form may be a part): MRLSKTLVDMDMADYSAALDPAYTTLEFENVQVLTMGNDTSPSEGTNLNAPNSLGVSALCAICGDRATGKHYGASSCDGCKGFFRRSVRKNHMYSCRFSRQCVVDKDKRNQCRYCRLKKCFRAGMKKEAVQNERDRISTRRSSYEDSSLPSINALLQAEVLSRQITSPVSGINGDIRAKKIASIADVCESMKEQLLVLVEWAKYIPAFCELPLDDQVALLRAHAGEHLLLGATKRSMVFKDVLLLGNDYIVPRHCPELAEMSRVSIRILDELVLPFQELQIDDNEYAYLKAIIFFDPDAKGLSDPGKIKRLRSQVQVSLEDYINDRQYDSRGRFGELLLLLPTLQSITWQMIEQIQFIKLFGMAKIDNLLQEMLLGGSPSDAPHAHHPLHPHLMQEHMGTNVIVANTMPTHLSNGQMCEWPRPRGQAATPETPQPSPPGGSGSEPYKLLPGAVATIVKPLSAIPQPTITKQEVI
Sequence of Nuclear receptor subfamily 1 group I member 3 (Homo sapiens) (Q14994 whole entry, looked up, the tested form may be a part): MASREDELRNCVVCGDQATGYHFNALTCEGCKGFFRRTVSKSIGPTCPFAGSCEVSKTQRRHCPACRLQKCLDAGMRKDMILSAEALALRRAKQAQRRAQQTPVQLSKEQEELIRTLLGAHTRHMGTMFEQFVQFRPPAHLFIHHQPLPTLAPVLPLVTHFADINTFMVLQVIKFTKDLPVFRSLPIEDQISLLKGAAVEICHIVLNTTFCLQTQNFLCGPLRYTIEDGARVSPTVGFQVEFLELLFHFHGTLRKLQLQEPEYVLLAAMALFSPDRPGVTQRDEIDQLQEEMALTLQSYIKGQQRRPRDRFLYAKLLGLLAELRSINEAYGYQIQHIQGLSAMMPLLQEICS
Sequence of Transcriptional activator Myb (Homo sapiens) (P10242 whole entry, looked up): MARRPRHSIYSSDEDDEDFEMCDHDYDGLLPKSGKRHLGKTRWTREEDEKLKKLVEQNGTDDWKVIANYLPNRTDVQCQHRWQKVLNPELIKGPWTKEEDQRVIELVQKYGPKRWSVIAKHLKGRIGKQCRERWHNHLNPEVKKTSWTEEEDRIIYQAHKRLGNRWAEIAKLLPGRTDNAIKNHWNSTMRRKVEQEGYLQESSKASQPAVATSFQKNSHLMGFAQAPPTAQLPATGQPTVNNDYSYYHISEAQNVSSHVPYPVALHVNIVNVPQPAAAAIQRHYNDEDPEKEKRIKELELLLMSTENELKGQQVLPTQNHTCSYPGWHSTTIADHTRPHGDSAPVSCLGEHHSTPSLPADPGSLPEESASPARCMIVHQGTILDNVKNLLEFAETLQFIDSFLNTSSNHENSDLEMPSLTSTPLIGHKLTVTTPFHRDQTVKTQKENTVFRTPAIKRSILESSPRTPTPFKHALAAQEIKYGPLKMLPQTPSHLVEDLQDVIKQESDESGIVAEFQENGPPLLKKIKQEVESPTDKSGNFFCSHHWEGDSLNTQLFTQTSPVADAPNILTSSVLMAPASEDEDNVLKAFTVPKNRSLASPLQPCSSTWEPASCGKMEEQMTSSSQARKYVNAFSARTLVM
Sequence of X-box-binding protein 1 (Homo sapiens) (P17861 whole entry, looked up): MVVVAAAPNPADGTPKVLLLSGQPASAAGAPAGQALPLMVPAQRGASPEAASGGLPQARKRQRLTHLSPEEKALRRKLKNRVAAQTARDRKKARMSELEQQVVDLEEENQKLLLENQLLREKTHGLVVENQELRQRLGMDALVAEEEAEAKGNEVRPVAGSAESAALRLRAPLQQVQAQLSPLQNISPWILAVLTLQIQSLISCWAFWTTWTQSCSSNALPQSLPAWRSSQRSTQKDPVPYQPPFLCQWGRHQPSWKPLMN
Sequence of Oxysterols receptor LXR-alpha (Homo sapiens) (Q13133 whole entry, looked up, the tested form may be a part): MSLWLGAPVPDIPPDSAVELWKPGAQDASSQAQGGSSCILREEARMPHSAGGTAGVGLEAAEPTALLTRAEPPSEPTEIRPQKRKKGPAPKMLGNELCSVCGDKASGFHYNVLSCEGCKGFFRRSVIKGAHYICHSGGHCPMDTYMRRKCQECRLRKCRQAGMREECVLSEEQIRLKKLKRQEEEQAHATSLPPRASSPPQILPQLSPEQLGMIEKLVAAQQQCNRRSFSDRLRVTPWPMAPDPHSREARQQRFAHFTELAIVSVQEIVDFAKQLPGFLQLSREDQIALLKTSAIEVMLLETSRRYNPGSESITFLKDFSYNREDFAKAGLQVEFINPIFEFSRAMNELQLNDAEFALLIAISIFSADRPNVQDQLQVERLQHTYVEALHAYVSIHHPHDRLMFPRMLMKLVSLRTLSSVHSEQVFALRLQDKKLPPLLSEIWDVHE
Sequence of Bile acid receptor (Homo sapiens) (Q96RI1 whole entry, looked up, the tested form may be a part): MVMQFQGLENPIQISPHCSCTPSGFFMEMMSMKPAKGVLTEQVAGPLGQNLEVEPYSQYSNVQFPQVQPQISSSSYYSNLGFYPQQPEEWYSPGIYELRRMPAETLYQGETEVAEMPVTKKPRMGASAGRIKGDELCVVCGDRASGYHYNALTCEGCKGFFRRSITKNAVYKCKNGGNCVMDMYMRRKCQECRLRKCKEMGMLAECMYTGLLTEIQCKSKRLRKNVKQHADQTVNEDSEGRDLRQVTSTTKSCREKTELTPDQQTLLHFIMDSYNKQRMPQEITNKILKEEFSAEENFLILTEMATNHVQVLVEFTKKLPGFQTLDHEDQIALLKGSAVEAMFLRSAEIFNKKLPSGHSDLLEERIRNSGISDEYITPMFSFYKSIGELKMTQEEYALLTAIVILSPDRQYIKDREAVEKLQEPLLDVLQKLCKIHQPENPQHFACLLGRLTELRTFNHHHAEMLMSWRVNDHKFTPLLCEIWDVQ

With `CCN(CC)C(=S)SSC(=S)N(CC)CC`, the result in test [1], in test [2], in test [4], in test [5], in [7] and in test [8] was inactive. The compound was called inactive in test [9], in test [10] and in [11]. Besides, the AC50 (as a rule, the concentration giving half of the maximal activity seen) was 117 µM (active) in test [3]; 139 µM (active) in test [6]; 162 µM (active) in test [12]; 175 µM (active) in test [13]; 158 µM (active) in test [14].
With `S=P(N1CC1)(N1CC1)N1CC1`, the outcome in test [1], in test [2], in [3], in test [4], in test [15] and in test [6] was inactive. For the same compound, the result in test [7], in [16], in test [8], in [9], in test [17] and in [18] was inactive. Also, the outcome in test [10], in [11], in test [19], in [12], in test [13] and in [14] was inactive. Further, the concentration at half-maximal activity (AC50) in [3] is 17 µM (active) and 27.4 µM (active).
In the case of `O=C(O)CO`, the outcome in [1], in test [2], in [3], in test [4], in test [5] and in test [6] was inactive. Also, the call in test [7], in [16], in test [17], in [10], in test [11] and in [12] was inactive. The compound was called inactive in test [13] and in test [14]. The AC50 in test [19] was 27.3 µM (active).
On to `O=S(=O)(O)c1ccc(N=Nc2c(O)ccc3cc(S(=O)(=O)O)ccc23)cc1`, for which the call in test [1], in [2], in [3], in test [4], in test [15] and in [6] was inactive. The compound was classed as inactive in test [7], in test [8], in test [17], in [18], in [10] and in test [11]. Besides, the call in test [19], in test [12], in test [13] and in test [14] was inactive.
